# Source: PubChem BioAssay (EPA / NIEHS)
# Several values for one entry are separate records, joined by “and”; a condition that tells them apart may be missing. Identical values can stand only once. More than one record can exist for a structure, and the calls need not agree. Activity calls are given as the source filed them. The calls were made as follows: active = hit-call score of the fitted dose curve at least 0.9, where 1 is the maximum; inactive = score below 0.9.
# Target: CCAAT/enhancer-binding protein beta (Homo sapiens) (UniProt P17676)
# Assay: ATG_C_EBP_CIS: Attagene CIS-FACTORIAL HepG2 Assay for human CCAAT/Enhancer Binding Protein (C/EBP) beta (AID 2282927)
# Details: HepG2 Attagene cis-factorial transcription factor reporter; actives raise or lower the signal
# How it was run: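 Endogenous transcription factor activity in human liver HepG2 cells is inferred from induction of a CEBPB-linked reporter mRNA. Exposure lasts 24 h; activity is fitted in both directions relative to DMSO.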
# Chain of CCAAT/enhancer-binding protein beta (Homo sapiens) (P17676 whole entry, looked up): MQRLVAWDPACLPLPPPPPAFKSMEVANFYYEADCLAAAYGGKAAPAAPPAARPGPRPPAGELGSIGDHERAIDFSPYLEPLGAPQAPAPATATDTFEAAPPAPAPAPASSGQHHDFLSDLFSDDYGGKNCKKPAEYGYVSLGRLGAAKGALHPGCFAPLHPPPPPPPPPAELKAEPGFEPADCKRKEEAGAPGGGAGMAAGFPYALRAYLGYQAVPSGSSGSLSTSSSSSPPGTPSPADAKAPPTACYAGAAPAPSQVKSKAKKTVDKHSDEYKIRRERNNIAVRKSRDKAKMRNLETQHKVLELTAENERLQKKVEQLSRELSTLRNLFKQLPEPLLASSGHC
Compound,outcome,AC50
CC(=O)OCC(COC(C)=O)OC(C)=O,inactive,–
Cc1ccc(C(C)(C)C)c(O)c1,inactive,–
CCCCC(CC)COC(=O)CCCCCCCC(=O)OCC(CC)CCCC (centres undefined),inactive,–
S=c1[nH]c2ccccc2s1,inactive,–
CCCC(=O)O,inactive,–
O=C(NS(=O)(=O)/C=C/c1cccs1)c1ccc(F)cc1Br,inactive,–
O=C(O)c1cccnc1,inactive,–
COC(=O)[C@H]1[C@H]2C[C@@H]3c4[nH]c5cc(OC)ccc5c4CCN3C[C@H]2C[C@@H](OC(=O)c2cc(OC)c(OC)c(OC)c2)[C@@H]1OC,inactive,–
CC(C)(O)c1ccc(CNC(=O)c2cccnc2Oc2ccc(F)cc2)cc1,inactive,–
CC(C)COC(=O)CCCCC(=O)OCC(C)C,inactive,–
CN(C)CCCN(C)CCCN(C)C,inactive,–
O=C(O)CN(CC(=O)O)CC(=O)O,inactive,–
Oc1ccccc1O,inactive,–
CCCCOC(=O)CCCCC(=O)OCCCC,inactive,–
CC(N)=O,inactive,–
Cc1occc(=O)c1O,inactive,–
CC(=O)[C@@]1(O)CC[C@H]2[C@@H]3CCC4=CC(=O)CC[C@]4(C)[C@H]3CC[C@@]21C,inactive,–
NC=O,inactive,–
CC(=O)CC(c1ccccc1)c1c(O)c2ccccc2oc1=O (centres undefined),inactive,–
CC1=C(C)S(=O)(=O)CCS1(=O)=O,–,129 µM (active)
CC(C)OC(=O)C(C)(C)Oc1ccc(C(=O)c2ccc(Cl)cc2)cc1,inactive,–
O=C(N[C@@H](c1ccccc1)[C@@H]1CCCCN1)c1cccc(C(F)(F)F)c1Cl,inactive,–
CCc1cc(C2=C(C(=O)O)N(c3ccccc3C(F)(F)F)S(=O)(=O)c3ccccc32)cc2c1OCO2,inactive,–
Oc1ccc(O)cc1,inactive,–
CC(=O)O[C@]1(C(C)=O)CC[C@H]2[C@@H]3C=C(Cl)C4=CC(=O)[C@@H]5C[C@@H]5[C@]4(C)[C@H]3CC[C@@]21C,inactive,–
CC(C)c1cccc(C(C)C)c1NC(=O)NS(=O)(=O)c1cc(C(C)(C)O)co1,inactive,–
O=C(Oc1ccccc1)c1cccc(C(=O)Oc2ccccc2)c1,inactive,–
Cn1cnc2c1c(=O)[nH]c(=O)n2C,inactive,–
O=C1CCCCC1,inactive,–

# System: not listed separately
# Assay: ATG_CMV_CIS: Attagene CIS-FACTORIAL HepG2 Assay for human CMV (Internal Marker) (AID 2282928);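 also: endpoint acts as a background internal control marker rather than a target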
# Details: HepG2 CMV promoter reporter, transcription factor profiling; actives raise or lower the signal
# How it was run: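 CMV internal-marker background readout in transiently transfected HepG2 cells bearing cis-regulated reporter units. Reporter mRNA is measured 24 h after dosing by RT-PCR and capillary electrophoresis, with bidirectional fitting against DMSO.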
Compound,outcome,AC50
CC(=O)OCC(COC(C)=O)OC(C)=O,inactive,–
Cc1ccc(C(C)(C)C)c(O)c1,–,100 µM (active)
CCCCC(CC)COC(=O)CCCCCCCC(=O)OCC(CC)CCCC (centres undefined),inactive,–
S=c1[nH]c2ccccc2s1,–,100 µM (active)
CCCC(=O)O,–,44.4 µM (active)
O=C(NS(=O)(=O)/C=C/c1cccs1)c1ccc(F)cc1Br,inactive,–
O=C(O)c1cccnc1,inactive,–
COC(=O)[C@H]1[C@H]2C[C@@H]3c4[nH]c5cc(OC)ccc5c4CCN3C[C@H]2C[C@@H](OC(=O)c2cc(OC)c(OC)c(OC)c2)[C@@H]1OC,inactive,–
CC(C)(O)c1ccc(CNC(=O)c2cccnc2Oc2ccc(F)cc2)cc1,inactive,–
CC(C)COC(=O)CCCCC(=O)OCC(C)C,inactive,–
CN(C)CCCN(C)CCCN(C)C,inactive,–
O=C(O)CN(CC(=O)O)CC(=O)O,inactive,–
Oc1ccccc1O,–,25 µM (active)
CCCCOC(=O)CCCCC(=O)OCCCC,–,154 µM (active)
CC(N)=O,inactive,–
Cc1occc(=O)c1O,inactive,–
CC(=O)[C@@]1(O)CC[C@H]2[C@@H]3CCC4=CC(=O)CC[C@]4(C)[C@H]3CC[C@@]21C,inactive,–
NC=O,inactive,–
CC(=O)CC(c1ccccc1)c1c(O)c2ccccc2oc1=O (centres undefined),inactive,–
CC1=C(C)S(=O)(=O)CCS1(=O)=O,–,143 µM (active)
CC(C)OC(=O)C(C)(C)Oc1ccc(C(=O)c2ccc(Cl)cc2)cc1,–,67.9 µM (active)
O=C(N[C@@H](c1ccccc1)[C@@H]1CCCCN1)c1cccc(C(F)(F)F)c1Cl,–,12.1 µM (active)
CCc1cc(C2=C(C(=O)O)N(c3ccccc3C(F)(F)F)S(=O)(=O)c3ccccc32)cc2c1OCO2,inactive,–
Oc1ccc(O)cc1,inactive,–
CC(=O)O[C@]1(C(C)=O)CC[C@H]2[C@@H]3C=C(Cl)C4=CC(=O)[C@@H]5C[C@@H]5[C@]4(C)[C@H]3CC[C@@]21C,inactive,100 µM (active) and 73.3 µM (active) and 33.4 µM (active)
CC(C)c1cccc(C(C)C)c1NC(=O)NS(=O)(=O)c1cc(C(C)(C)O)co1,inactive,–
O=C(Oc1ccccc1)c1cccc(C(=O)Oc2ccccc2)c1,inactive,–
Cn1cnc2c1c(=O)[nH]c(=O)n2C,inactive,–
O=C1CCCCC1,inactive,–
